The record followed here is ChEMBL document CHEMBL4513216, “Probing the Open Global Health Chemical Diversity Library for Multistage-Active Starting Points for Next-Generation Antimalarials” (ACS Infect Dis, 2020).

Structures are written as SMILES. The whole screen tested about 69,000 compounds, of which about 8,600 (12%) showed an effect of 50% or more. The sample as a whole holds a higher share of strong results than the screen did.

The assay relates to Plasmodium berghei. In words: Screen against P. berghei liver stage (PbLuc), transformed with Luciferase, at 10uM. Conditions: tested at 10 uM. The class given is functional, HepG2.
In the case of `CC(C)C[C@H](N)C(=O)N1CCSc2ccccc2C1`, the INHIBITION worked out at 81.6%.
The result for `O=C(Nc1ccc(F)cc1)N1C[C@@H]2C[C@H](C(=O)N3CCCC3)[C@H](C1)O2` reads 7.67%; that for `CC(C)COCC(NC(=O)c1ccncc1)c1ccco1` (stereo not given), 28.8%; that for `Cn1nccc1C(=O)N1CCC(c2nnsc2S(C)(=O)=O)CC1`, 30.95%.
The result for `CN(C)Cc1ccnc(C2CCCN2Cc2cccc(F)c2F)n1` (stereo not given) reads 15.9%.
The result for `CN(Cc1ccc(C#N)cc1)Cn1nccc1-c1cccnc1` reads 50.5%; that for `CN(CCC(C)(C)O)C(=O)C1CCC(=O)N(Cc2ccc(Cl)cc2)C1` (stereo not given), 46.9%.
For the compound `COCCn1ccc(=O)c(OCC(=O)Nc2ccccc2)c1C`, the INHIBITION is on record as -93.2%.
Regarding `Cc1ccc(CN(CCCN(C)C)Cc2cnc(C)n2C)o1`, the INHIBITION is given as 9.93%.
The figure for `CCOCCN1CCN(CC2(O)CCCCC2)CC1` is 10.6%.
The result for `O=C(c1ccc[nH]1)N1CCc2nnc(Cn3cccc3)n2CC1` reads -6.25%; that for `Cc1ccsc1CN(C)c1nc2c(cnn2C(C)(C)C)c(=O)[nH]1`, 70.7%; that for `Nc1cc(N2CCCC(COc3ccc(F)cc3)C2)ncn1` (stereo not given), 23.7%.
The figure for `NC(=O)C1CCN(C(=O)NCc2ccccc2-n2cccn2)CC1` is 44.1%; for `CC(C)N1CCC(c2nc3ccc(-c4ccnn4C)cn3n2)CC1` it is 8.52%.
On to `CN1CCN(CC2(O)CCCN(S(=O)(=O)c3cn[nH]c3)CC2)CC1` (stereo not given), for which the INHIBITION is listed as 29.6%.
The result for `c1cc(-c2ccc3c(c2)CCC32CCN(c3nncs3)CC2)ccn1` reads 62.8%.
The figure for `CC(=O)Nc1ccsc1C(=O)N1CC[C@H]2CC[C@@H](C1)N2C` is 33.3%.
The result for `O=C(NCC(O)(c1ccco1)C1CC1)c1c(F)cccc1Cl` (stereo not given) reads 46.7%; that for `Cc1ccccc1C1CCN(C(=O)CCNC(=O)C(C)(C)C)C1` (stereo not given), -66.4%.
For the compound `COc1cccc(-c2nc3c([nH]2)CCNC3)c1F`, the INHIBITION was determined as 61%.
The result for `CCOc1cccc(C(=O)Nc2ccn(CC)n2)c1` reads -35.4%.
The result for `Cn1nc(C(=O)N2CCOCC2)c2c1CN(CC1CC1)C2` reads 48.4%.
The result for `Cc1nn(C)c(C)c1C1COCCN1c1ncncc1Br` (stereo not given) reads 57.7%; that for `CC(=O)N1CCC2(C1)CN(C(=O)C1CCOC1)C2` (stereo not given), 9.97%.
Take `O=C(c1ccccc1)N1CC[C@H]2C[C@@H](c3nccs3)O[C@@H]2C1`: the INHIBITION was -22.5%.
The result for `COCCC(=O)N1CCCC1c1nc(O)cc(-c2ccccn2)n1` (stereo not given) reads 35.2%; that for `O=C(c1ccoc1)N1CC[C@H]2[C@H]1CCN2CC1CC1`, -6.05%; that for `COc1cc(N2C[C@@H]3COC[C@]3(COCc3ccncc3)C2)ncn1`, 34.6%.
The figure for `CC(C)(C)Nc1c(C2CCN(C(=O)C3CC3)CC2)nc2ccccn12` is 26.355%.
